In PubChem BioAssay AID2599 (Sanford-Burnham Center for Chemical Genomics, 2010):
About 5,800 (1.8%) of roughly 330,000 compounds were called active. The list comes from a sample in which actives are over-represented; it also holds similar structures and randomly drawn compounds. Unmarked numbers belong to inactive results.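 Rule for the calls: active = inhibition above about 50% at the single tested dose (limit read from the data); inactive = the rest.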

Each molecule was assayed against Sentrin-specific protease 6 (Homo sapiens) (UniProt Q9GZR1) (assay: inhibition of human SENP6 catalytic domain – biochemical, luminescence, uHTS, primary screen (AID 2599;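 note: plate controls were DMSO wells with enzyme for no effect and DMSO wells lacking enzyme for full effect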)). Details: Recombinant SENP6 catalytic domain, aminoluciferin luminescence; at 10 µM; hits give high values.
Chain of Sentrin-specific protease 6 (Homo sapiens) (Q9GZR1 628-1112 limits assumed): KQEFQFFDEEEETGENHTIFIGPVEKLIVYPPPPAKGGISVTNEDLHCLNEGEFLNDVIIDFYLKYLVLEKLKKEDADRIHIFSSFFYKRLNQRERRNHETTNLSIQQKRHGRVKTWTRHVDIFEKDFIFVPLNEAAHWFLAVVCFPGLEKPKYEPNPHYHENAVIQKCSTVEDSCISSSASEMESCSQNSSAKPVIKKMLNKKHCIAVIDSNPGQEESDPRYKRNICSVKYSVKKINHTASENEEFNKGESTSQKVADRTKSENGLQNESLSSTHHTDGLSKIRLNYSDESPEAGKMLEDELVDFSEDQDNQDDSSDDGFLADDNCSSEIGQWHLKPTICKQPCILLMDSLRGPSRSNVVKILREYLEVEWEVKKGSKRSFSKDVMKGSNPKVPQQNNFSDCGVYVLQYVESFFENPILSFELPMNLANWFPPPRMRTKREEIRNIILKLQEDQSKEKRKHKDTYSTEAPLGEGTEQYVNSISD
`COc1c(Cl)cc(C(=O)Nc2ccc(Cl)cn2)cc1Cl` was tested, and the inhibition was 23.4%.
Work on `Cn1nc(-c2ccccc2)c(-c2nc(-c3ccc(Cl)cc3)no2)c1Cl` yielded an inhibition of 3.33%.
With `COc1ccc(-c2csc(Nc3ccccn3)n2)cc1` the inhibition was 81.9% (active).
`O=C(/C=C/c1ccco1)Nc1ccc(Oc2ccccc2)cc1` was tested, and the inhibition was 80.1% (active).
For `Cc1ccc(-n2[nH]c(C)c(/C=N/NC(=O)c3cccc([N+](=O)[O-])c3)c2=O)cc1C`, the inhibition was 27.4%.
With `COc1cccc(Nc2nc(N)c([N+](=O)[O-])c(NCc3ccco3)n2)c1` the inhibition was -15.6%.
Molecule `CC(C)(C)n1nc2c(c1NC(=O)c1cc3ccccc3o1)CSC2` has an inhibition of 2.49%.
With `NC1=NN(c2cccc(C(=O)O)c2)C(=O)C1` the inhibition was 3.51%.
`Cc1cccc(/C(N)=N/OC(=O)c2ccccc2Cl)c1` was tested, and the inhibition was 86.2% (active).
In the case of `CCOC(=O)C(C)N(c1ccccc1Cl)S(C)(=O)=O` (stereo not given), the inhibition is reported as 14.8%.
For `O=c1oc2cc(O)ccc2cc1-c1ccc(F)cc1`, the inhibition was 98% (active).
With `O=C(CC1C(=O)NCCN1Cc1ccc(-c2ccccc2)cc1)NCc1ccncc1` (stereo not given) the inhibition was -5.88%.
Work on `COc1ccc(/C=C2\SC(=S)N(CC(=O)NNC(=O)c3ccncc3)C2=O)cc1` yielded an inhibition of -3.66%.
Molecule `COc1ccc(NC(=O)C2CCCN(S(=O)(=O)c3cccc4cccnc34)C2)cc1` (stereo not given) has an inhibition of -2.53%.
In the case of `O=C(O)c1cc(Cl)c(Cl)cc1C(=O)Nc1cccc2ncccc12`, the inhibition is reported as 57% (active).
In the case of `O=C(COC(=O)c1ccc2c(c1)OCCO2)NCc1ccccc1Cl`, the inhibition is reported as 3.1%.
Molecule `COc1ccc(CN(Cc2ccco2)S(=O)(=O)c2ccc(S(=O)(=O)N3CCCC3)cc2)cc1` has an inhibition of 3.07%.
`COC(=O)CCSc1nccn1Cc1ccccc1` was tested, and the inhibition was -11%.
For `CCc1ccc(N(C(=O)c2csnn2)C(C(=O)NC2CCCCC2)c2cccnc2)cc1` (stereo not given), the inhibition was -39%.
For `CCOC(=O)C1CCN(C(=O)CN2C(=O)c3cccnc3Oc3ccc(C)cc32)CC1`, the inhibition was -14.4%.
With `COc1ccc(-c2csc(Cc3nc(O)cs3)n2)cc1` the inhibition was 25.6%.
`Cc1cccc(NC(=O)c2cccnc2Cl)n1` showed an inhibition of 24.9%.
In the case of `N#Cc1cc([N+](=O)[O-])ccc1Oc1cccc(/C=N/NC(=O)c2ccc(Cl)cc2)c1`, the inhibition is reported as -30.8%.
`CC(C)Oc1ccc(CN2CCC(n3nccc3NC(=O)c3cccnc3)CC2)cc1` gave an inhibition of 0.591%.
`O=C(NCc1ccccc1CN1CCCC1)c1cccc(S(=O)(=O)Nc2ccc(F)cc2)c1` gave an inhibition of 18.3%.
`Cc1ccccc1CSc1nnc(-c2ccccn2)n1N` showed an inhibition of 7.46%.
`Clc1ccc(C2=CSC3=Nc4cccc5cccc(c45)N23)cc1` was tested, and the inhibition was 82.2% (active).
In the case of `O=C1COc2ccc(S(=O)(=O)Nc3ccc(OC(F)(F)F)cc3)cc2N1`, the inhibition is reported as -6.08%.
`O=C(CN1C(=O)CC(c2ccccc2)=Nc2ccccc21)NC1CCCCC1` was tested, and the inhibition was -12%.
Work on `CC(NC(=S)Nc1ccc(S(N)(=O)=O)cc1)c1ccc2c(c1)OCO2` (stereo not given) yielded an inhibition of 7%.
For `CCN(CC)CCn1c(/N=C/c2cc(Br)ccc2O)nc2ccccc21`, the inhibition was 5.27%.
For `CC1CCC(NC(=O)CNC(=O)c2ccc3ccccc3c2)CC1` (stereo not given), the inhibition was -5.64%.
Molecule `NC(=O)c1ccc(Nc2ccc3nonc3c2[N+](=O)[O-])cc1` has an inhibition of 6.58%.
`COc1ccccc1N1CC(O)=C(c2nc3ccccc3s2)C1=N` was tested, and the inhibition was -18.4%.
For `COc1ccc(N(CC(=O)NCc2ccc(F)cc2)C(=O)CCC(=O)Nc2nccs2)cc1`, the inhibition was -20.2%.
For `Cc1[nH][nH]c(=O)c1C(c1ccc(-c2ccc(Cl)cc2)o1)c1c(C)[nH][nH]c1=O`, the inhibition was 53.1% (active).
With `O=C(Nc1sc2c(c1C(=O)O)CCC2)c1ccccc1F` the inhibition was 94% (active).
For `CN1CCNC(=O)C1CC(=O)N1CC=C(c2ccc(F)cc2)CC1` (stereo not given), the inhibition was 4.55%.
`Cc1ccccc1NC(=O)C1CCN(C(=O)NC2CCCCC2)CC1` gave an inhibition of -18.9%.
Work on `Cc1cccc(NC(=O)CSCC(=O)Nc2nnc(C3CC3)s2)c1` yielded an inhibition of -3.73%.
`COc1cccc(C(=O)CC(=O)C(=O)Nc2ccc([N+](=O)[O-])cc2C)c1` was tested, and the inhibition was 3.79%.
In the case of `O=C(Nc1ccccc1C(=O)Nc1ccncc1)c1ccc([N+](=O)[O-])cc1`, the inhibition is reported as 58.6% (active).
`O=C(NC1CC1)C1CCCN(C(=O)NC2CCCCC2)C1` (stereo not given) gave an inhibition of -5.19%.
`Oc1c(C=Nc2cccc3nsnc23)ccc2ccccc12` was tested, and the inhibition was 94.6% (active).
With `Cc1cccc2c(=O)n3c(nc12)CCCCC3` the inhibition was 9.44%.
`Cc1c(C(=O)Nc2ccccc2)sc2nc3n(c(=O)c12)CCCCC3` gave an inhibition of -15.7%.
`COc1cc(C#Cc2ccc3cc(CCCO)oc(=O)c3c2)cc(OC)c1` was tested, and the inhibition was 74% (active).
`Cc1ccc(NC(=O)CN(C)CC(=O)Nc2cccc(F)c2)cc1[N+](=O)[O-]` showed an inhibition of -3.74%.
For `Cc1csc(OCC(=O)Nc2ccc(C)c(C)c2)n1`, the inhibition was -7.65%.
For `CCOC(=O)c1cnc2[nH]c3ccccc3n2c1=O`, the inhibition was 83% (active).
For `Cc1ccc(C(=O)Nc2nc(N)n(-c3ccccc3)n2)cc1`, the inhibition was -27.7%.
In the case of `Cc1ccc(/C=N/NC(=O)c2cc3ccccc3cc2O)o1`, the inhibition is reported as 73.7% (active).
`COc1cccc(CNn2cn[nH]c2=S)c1OCc1ccccc1` showed an inhibition of -3.63%.
Molecule `COc1cccc(NC(=O)N2CCC(NC(=O)C(Cc3cccc(C)c3)NC(C)=O)CC2)c1` (stereo not given) has an inhibition of 20.6%.
With `CCOC(=O)CSc1nnc(-c2ccc([N+](=O)[O-])cc2)o1` the inhibition was 2.93%.
For `Nc1ccc(N=Nc2ccccc2Cl)c(N)n1`, the inhibition was 81.2% (active).
`CN1CCN(C(=O)/C(=C\c2cccs2)NC(=O)c2cccs2)CC1` showed an inhibition of -14.6%.
In the case of `N#C/C(=C(/O)Cc1cccc2ccccc12)c1nc2ccccc2s1`, the inhibition is reported as 1.83%.
`CCC(=O)Nc1nnc(S(=O)(=O)N2CCCc3ccccc32)s1` gave an inhibition of -3.06%.
Molecule `CCOc1cc(/C=N/n2cnnc2)c(Br)cc1O` has an inhibition of 12.6%.
`O=C(CCC(=O)OCC(F)(F)C(F)F)NCc1ccccc1` gave an inhibition of -6.23%.
In the case of `CCOc1ccc2nc(C(=O)N3CCCC(C)C3)sc2c1` (stereo not given), the inhibition is reported as 70.8% (active).
`O=S(=O)(c1ccc(Br)cc1)N1CCC(c2nc3ccccc3[nH]2)CC1` showed an inhibition of -3.25%.
Molecule `Cc1ccc(NS(=O)(=O)c2cccs2)cc1S(=O)(=O)N1CCCCCC1` has an inhibition of -3.66%.
`Cc1cnc(NC(=O)c2ccccn2)s1` was tested, and the inhibition was 88.5% (active).
`C=CCOc1ccc(/C=N/NC(=O)C(C)Sc2ccccn2)cc1OCC` (stereo not given) was tested, and the inhibition was -0.571%.
`O=C(N/N=C/c1ccsc1)c1cc(O)cc(O)c1` showed an inhibition of 3.66%.
`COc1ccc(-c2cn3ccsc3n2)cc1` was tested, and the inhibition was 64% (active).
In the case of `Clc1ccc2nc(CSc3ccccc3)cn2c1`, the inhibition is reported as 72.1% (active).
`Cc1cc(NC(=O)COc2ccccc2C#N)no1` was tested, and the inhibition was 4.16%.
For `COc1ccccc1-c1nnc(NC(=O)c2ccc3ncsc3c2)o1`, the inhibition was -1.73%.
`CC(=O)Nc1ccc(S(=O)(=O)NNC(=O)CCc2ccccc2)cc1` gave an inhibition of -9.47%.
`COc1ccc(C2C=C(c3ccc(Br)cc3)Nc3nc(NS(C)(=O)=O)nn32)cc1` (stereo not given) gave an inhibition of 3.75%.
`Oc1ccc(C2Nc3cccc4cccc(c34)N2)cc1` showed an inhibition of 15.2%.
For `Cc1cccc(NC(=O)c2cc(N3C(=O)CCC3=O)ccc2Cl)n1`, the inhibition was -4.72%.
In the case of `Cc1c(Cl)cccc1NC(=O)NCCCN1CCCC1=O`, the inhibition is reported as 2.62%.
`CCC(NC(=O)c1cc(COc2ccc(F)c(F)c2)on1)c1ccncc1` (stereo not given) showed an inhibition of 12.2%.
Molecule `COC(=O)N/N=C/c1ccc(/C=N/NC(=O)OC)cc1` has an inhibition of -17.5%.
Molecule `CC1(C)CC(=O)c2c(n(S(=O)(=O)c3ccccc3)c3ccc(NS(=O)(=O)c4ccccc4)cc23)C1` has an inhibition of 6.92%.
`CC(C(=O)NC1CCCCC1)N1C(=O)c2cccc3cccc1c23` (stereo not given) gave an inhibition of -3.48%.
With `Clc1ccc(-c2csc(-c3ccncc3)n2)cc1` the inhibition was -16.8%.
`Cc1noc(C)c1COC(=O)COc1ccc(-c2ccccc2)cc1` showed an inhibition of 4.53%.
Molecule `Cc1ccc(O)c(CNc2nc3ccccc3[nH]2)c1` has an inhibition of -16.5%.
Molecule `CC(=O)N1CCN(C(=O)c2cccc(S(=O)(=O)Nc3ccc(C)cc3)c2)CC1` has an inhibition of -4.46%.
With `Cc1cccc(NS(=O)(=O)c2ccc(C)c(C(N)=O)c2)c1` the inhibition was -6.03%.
`O=C(COC(=O)CNC(=O)C1CCCCC1)NCc1ccccc1` showed an inhibition of 4.4%.
`C/C(=N\NC(=O)c1ccccc1F)c1ccccn1` showed an inhibition of 45%.
Work on `O=C(Nc1ccccc1Cl)O/N=C(/c1ccccc1)c1ccccn1` yielded an inhibition of 5.09%.
Molecule `COC(=O)c1ccc(NCC(=O)N2CCCCCC2)cc1` has an inhibition of -9.61%.
With `COc1ccc(/C=N/NC(=O)c2cc(-c3cccc(C)c3)nc3ccccc23)cc1O` the inhibition was 4.88%.
Work on `COc1cccc(NC(=O)COC(=O)c2ccc3ccccc3n2)c1` yielded an inhibition of -3.74%.
With `CCc1noc(C)c1C(=O)Nc1nc(-c2ccccc2)cs1` the inhibition was -13.3%.
With `C=CCn1c(C)cc(C2=NNC(=NCC)SC2)c1C` the inhibition was 92.9% (active).
`Cc1ccc(-c2cn(S(=O)(=O)c3cccc([N+](=O)[O-])c3)nc2N)cc1` showed an inhibition of -7.28%.
With `CCOc1ccc(N/C=C/C(=O)c2ccccc2)cc1` the inhibition was 94.4% (active).
`Cc1ccc(C(=O)Nc2ccc3c(c2)OCCO3)cc1S(=O)(=O)N1CCOCC1` gave an inhibition of 7.66%.
With `O=C(c1cnccn1)N1CCN(S(=O)(=O)c2cccc(Cl)c2)CC1` the inhibition was -6.78%.
`Cc1oc2cc(Br)c(O)c(Br)c2c1C(=O)c1ccccc1` showed an inhibition of -11.8%.
In the case of `CCN(CC)S(=O)(=O)c1ccc(N2CCOCC2)c(NC(=O)C2CSC3(C)CCC(=O)N23)c1` (stereo not given), the inhibition is reported as 4.82%.
Work on `O=C(Nc1ccc(-c2csc(Nc3cccc(C(F)(F)F)c3)n2)cc1)c1cccc(C(F)(F)F)c1` yielded an inhibition of -9.78%.
